Data reported in PubChem BioAssay (NCI).
Compounds without any hit were thinned out: in the full panel of roughly 79,000, 15% have a hit. The source made the active and inactive calls. No stated cut-off is given here; in the data, active means growth inhibition above about 70%; inactive means the rest.

How the values were obtained:
[1] = NCI Yeast Anticancer Drug Screen. Data for the rad50 strain (AID 155);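 further: 0% = growth of vehicle-only cultures of the same strain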; settings: S. cerevisiae rad50 strain growth inhibition, stronger effect = higher value
In short: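 Readout: growth inhibition relative to vehicle-treated cultures. Compound exposure was carried out in a genetically defined yeast strain deficient in DNA damage repair.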

[2] = NCI Yeast Anticancer Drug Screen. Data for the mec2-1 strain (AID 157); settings: S. cerevisiae mec2-1 strain, stronger effect = higher value
In short: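 Using mec2-1 yeast: add compound, measure growth, express inhibition versus vehicle-treated cultures.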

[3] = NCI Yeast Anticancer Drug Screen. Data for the sgs1 mgt1 strain (AID 161);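 further: 0% = growth of cultures given vehicle only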; settings: S. cerevisiae sgs1 mgt1 strain, stronger effect = higher value
In short: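 Percent growth inhibition was derived by comparing compound-exposed mutant yeast with vehicle-exposed cultures. The strain carries alterations in DNA damage repair.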

[4] = NCI Yeast Anticancer Drug Screen. Data for the cln2 rad14 strain (AID 165);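 further: 0% = growth equal to vehicle treated cultures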; settings: S. cerevisiae cln2 rad14 strain, stronger effect = higher value
In short: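 Yeast strain cln2 rad14, bearing defects in cell cycle control and DNA repair, serves as the test system; values reflect growth inhibition compared with vehicle.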

[5] = NCI Yeast Anticancer Drug Screen. Data for the bub3 strain (AID 167); settings: S. cerevisiae bub3 mutant strain, stronger effect = higher value
In short: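 Readout: yeast growth inhibition, expressed relative to vehicle-only wells. The test organism is a mutant strain from a panel with lesions in DNA repair or checkpoint genes.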

[6] = NCI Yeast Anticancer Drug Screen. Data for the mlh1 rad18 strain (AID 175); settings: S. cerevisiae mlh1 rad18 strain growth inhibition, stronger effect = higher value
In short: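 Steps: expose repair-defective yeast to compound; measure growth; express inhibition against vehicle-treated controls.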

[7] = at 5.0 µM (retest, dose inferred, filed as 0.5)
[8] = at 50.0 µM (retest, dose inferred, filed as 5.0)

Measured: growth inhibition

CCCCCCCCCCCC1=NCC(C)N1 (configuration not stated)
active: [1]; at 50.0 µM 71.9%
inactive: [1]; [7] -39% | [1]; [8] 26% | [2]; [7] 2% | [2]; [8] 27% | [2]; at 50.0 µM -2.95% | [3]; [7] -3% | [3]; [8] 1% | [3]; at 50.0 µM 28.6% | [4]; [7] -46% | [4]; [8] -5% | [4]; at 50.0 µM 44.4% | [5]; [7] 0% | [5]; [8] 36% | [5]; at 50.0 µM 45% | [6]; [7] -29% | [6]; [8] 15% | [6]; at 50.0 µM 46%

Cc1cc(/C=N/Nc2ccc3cccc(O)c3n2)c(O)c2ncccc12
active: [1]; [8] 98% | [1]; at 50.0 µM 99.1% | [2]; [8] 98% | [2]; at 50.0 µM 99% | [3]; [8] 99% | [3]; at 50.0 µM 99.1% | [4]; [8] 99% | [4]; at 50.0 µM 98.7% | [5]; [8] 99% | [5]; at 50.0 µM 99.2% | [6]; [8] 98% | [6]; at 50.0 µM 97%
inactive: [1]; [7] 40% | [2]; [7] 41% | [3]; [7] 51% | [4]; [7] 21% | [5]; [7] 17% | [6]; [7] 58%

CCCC(=O)NCCNC(=O)CCC
inactive: [1]; [7] -154% | [1]; [8] -159% | [1]; at 50.0 µM 4.35% | [2]; [7] -48% | [2]; [8] -54% | [2]; at 50.0 µM 7.75% | [3]; [7] -61% | [3]; [8] -62% | [3]; at 50.0 µM 1.75% | [4]; [7] -50% | [4]; [8] -62% | [4]; at 50.0 µM 45.8% | [5]; [7] -69% | [5]; [8] -82% | [5]; at 50.0 µM -3.15% | [6]; [7] -139% | [6]; [8] -117% | [6]; at 50.0 µM 10.1%

Cc1ccc(SSCCCCS(=O)O)cc1
inactive: [1]; [7] -2% | [1]; [8] 33% | [1]; at 50.0 µM 65.7% | [2]; [7] 4% | [2]; at 50.0 µM 62.2% | [3]; [7] 5% | [4]; [7] -5% | [4]; [8] 64% | [5]; [7] 13% | [6]; [7] 1%
active: [2]; [8] 85% | [3]; [8] 91% | [3]; at 50.0 µM 82.8% | [4]; at 50.0 µM 84.9% | [5]; [8] 88% | [5]; at 50.0 µM 80.3% | [6]; [8] 80% | [6]; at 50.0 µM 91.8%

O=C1c2cc(F)ccc2-c2c(F)cc(F)c(F)c21
inactive: [1]; [7] 8% | [1]; [8] 7% | [2]; [7] 6% | [2]; [8] 5% | [2]; at 50.0 µM 55.9% | [3]; [7] 2% | [3]; [8] 4% | [3]; at 50.0 µM 41% | [4]; [7] 3% | [4]; [8] -6% | [4]; at 50.0 µM 34.9% | [5]; [7] -7% | [5]; [8] -14% | [5]; at 50.0 µM 5.95% | [6]; [7] 4% | [6]; [8] 7% | [6]; at 50.0 µM 46.8%
active: [1]; at 50.0 µM 82.3%

Oc1ccc(C(c2ccccc2)(c2ccccc2)c2ccccc2)cc1O
inactive: [1]; [7] -8% | [2]; [7] -2% | [3]; [7] -4% | [4]; [7] 0% | [5]; [7] -4% | [6]; [7] 0%
active: [1]; [8] 99% | [1]; at 50.0 µM 98.2% | [2]; [8] 100% | [2]; at 50.0 µM 98.7% | [3]; [8] 99% | [3]; at 50.0 µM 98.3% | [4]; [8] 97% | [4]; at 50.0 µM 97.4% | [5]; [8] 99% | [5]; at 50.0 µM 98% | [6]; [8] 99% | [6]; at 50.0 µM 98%

Cc1ccc(N2C(=O)C(Cl)=C(Cl)C2=O)cc1
inactive: [1]; [7] 11% | [2]; [7] 12% | [3]; [7] 20% | [4]; [7] 8% | [5]; [7] 16% | [6]; [7] 14%
active: [1]; [8] 99% | [1]; at 50.0 µM 99.3% | [2]; [8] 100% | [2]; at 50.0 µM 99.4% | [3]; [8] 100% | [3]; at 50.0 µM 99.5% | [4]; [8] 99% | [4]; at 50.0 µM 98.8% | [5]; [8] 99% | [5]; at 50.0 µM 99.3% | [6]; [8] 100% | [6]; at 50.0 µM 97.5%

N#CS/C(Cl)=C(/C(Cl)=C(Cl)Cl)[N+](=O)[O-]
active: [1]; [8] 99% | [1]; at 50.0 µM 84.8% | [2]; [8] 99% | [2]; at 50.0 µM 70.7% | [3]; [8] 98% | [3]; at 50.0 µM 87.4% | [4]; [8] 98% | [5]; [8] 99% | [5]; at 50.0 µM 85.7% | [6]; [8] 99% | [6]; at 50.0 µM 81.2%
inactive: [1]; [7] 5% | [2]; [7] 18% | [3]; [7] -3% | [4]; [7] -5% | [4]; at 50.0 µM 48.6% | [5]; [7] -21% | [6]; [7] -15%

O=[N+]([O-])c1cc([N+](=O)[O-])c2ccccc2c1O
inactive: [1]; [7] 17% | [2]; [7] 8% | [2]; at 50.0 µM 65.1% | [3]; [7] 7% | [4]; [7] -6% | [4]; [8] 48% | [4]; at 50.0 µM 52% | [5]; [7] 2% | [5]; at 50.0 µM 61% | [6]; [7] 9%
active: [1]; [8] 90% | [1]; at 50.0 µM 75% | [2]; [8] 90% | [3]; [8] 89% | [3]; at 50.0 µM 88.8% | [5]; [8] 87% | [6]; [8] 92% | [6]; at 50.0 µM 82.3%
